Source: PubChem (National Center for Advancing Translational Sciences (NCATS))
FLuc inh: Photinus pyralis luciferase inhibition; purified P. pyralis luciferase, luminescence, biochemical; 76,000 tested, 2.5% active; P08659; AID 1347043; Potency, µM (highest dose often 115 µM), most hits filed as inhibitors; note: nearly all actives have a fitted effect of over 65% in size
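Purified P. pyralis luciferase (10nM final) in 50mM Tris acetate pH 7.5, 10mM Mg acetate, 0.01% Tween-20, 0.05% BSA with 10uM D-luciferin and 10uM ATP. Compounds titrated qHTS. Luminescence imaged on CCD.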
HEK293 tox: HEK 293 cell cytotoxicity; HEK 293 viability, ATP luminescence (CellTiter-Glo), 48-72 h; 94,000 tested, 6.6% active; Potency, µM (doses to about 115 µM), hits mostly inhibitors; note: nearly all actives have a fitted effect of over 60% in size
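HEK 293 cells seeded at 250 cells/well were exposed to compound for 48 or 72 hr at 37 degree Celsius. Viability taken as ATP content by CellTiter-Glo luminescence.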
NPR1 antag: human Npr1 receptor antagonism | AID 1347048 | HEK293 hNpr1 GloSensor cGMP, ANP-stimulated luminescence | Potency, µM (top dose mostly 46.3 µM), actives largely listed as inhibitors | P16066 | 76,000 tested, 1.6% active; calls by dose curve; note: nearly all actives have a fitted effect of over 60% in size
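Compound pre-incubated 30 min at room temperature on GloSensor-loaded HEK293 cells stably carrying hNpr1 and the pGS-40F cGMP biosensor. Stimulation uses hNppA at 0.1 nM final; luminescence is taken at baseline and 20 min post-agonist.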
GPT2 inh: GPT2 alanine aminotransferase inhibition. Q8TD30. Recombinant GPT2, coupled pyruvate oxidase/HRP Amplex Red fluorescence. Potency, µM (titrated, usually from 57.7 µM), hits mostly inhibitors. 100,000 tested, 0.25% active; note: nearly all actives have a fitted effect of over 60% in size
Target sequence (Q8TD30 whole entry, looked up): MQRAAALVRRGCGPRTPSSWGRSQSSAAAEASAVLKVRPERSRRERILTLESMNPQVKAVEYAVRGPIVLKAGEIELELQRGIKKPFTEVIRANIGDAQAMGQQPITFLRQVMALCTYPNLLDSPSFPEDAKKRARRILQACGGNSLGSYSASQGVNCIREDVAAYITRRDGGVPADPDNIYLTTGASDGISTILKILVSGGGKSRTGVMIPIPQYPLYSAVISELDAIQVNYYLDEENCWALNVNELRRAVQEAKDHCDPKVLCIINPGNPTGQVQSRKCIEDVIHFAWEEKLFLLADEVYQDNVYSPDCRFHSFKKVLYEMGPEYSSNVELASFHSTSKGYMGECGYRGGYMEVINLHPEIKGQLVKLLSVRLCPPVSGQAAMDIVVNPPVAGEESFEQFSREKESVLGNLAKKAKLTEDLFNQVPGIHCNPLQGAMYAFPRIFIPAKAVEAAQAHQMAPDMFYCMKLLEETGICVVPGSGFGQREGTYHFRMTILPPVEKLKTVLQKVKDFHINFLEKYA
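Fluorescence of coupled pyruvate oxidase/HRP/Amplex Red system (50uM Amplex, 30 min, dark) reports pyruvate formed by GPT2. Enzyme reaction: 10ng/uL GPT2, 2mM L-alanine, 250uM a-KG, 30 min room temperature, pH 7.5; 50uM AOA control.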
NIH3T3 tox: cytotoxic compounds in NIH 3T3 cells; NIH 3T3 viability, CellTiter-Glo ATP luminescence, 48-72 h; Potency, µM (top dose mostly 96.7 µM), usual class: inhibitors; 94,000 tested, 4.3% active; note: nearly all actives have a fitted effect of over 55% in size
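Cytotoxicity was measured by CellTiter-Glo ATP luminescence after 48 or 72 h compound exposure at 37 °C. Mouse NIH 3T3 fibroblasts were seeded at 400 cells/well and dosed by 23 nL pin transfer.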
Npr1 antag conf: confirmation of human Npr1 natriuretic peptide receptor antagonists; shares compounds with NPR1 antag; HEK293 hNpr1 cGMP GloSensor luminescence, ANP-stimulated; Potency, µM (doses to about 57.6 µM), most hits filed as inhibitors; 1,400 tested, 76% active; calls by dose curve; note: nearly all actives have a fitted effect of over 70% in size
NPR2 antag: hNpr2 antagonism, selectivity versus Npr1; 1,400 tested, 67% active; Potency, µM (series often up to 57.6 µM), usual class: inhibitors; HEK293 hNpr2 GloSensor cGMP luminescence, CNP-stimulated; shares compounds with NPR1 antag; AID 1347046; calls by dose curve; note: nearly all actives have a fitted effect of over 70% in size
FLuc counter: FLuc enzyme inhibition, Npr1 counter-screen. shares compounds with NPR1 antag. purified FLuc enzyme, luminescence, Km substrate. Potency, µM (titrated, usually from 57.6 µM), usual class: inhibitors. 1,400 tested, 0.7% active; note: series mostly up to about 58 µM
GloSensor ctrl: reduces cGMP signal in GloSensor control cells; shares compounds with NPR1 antag; HEK293 GloSensor cGMP, SNP-stimulated, luminescence; Potency, µM (titrated, usually from 57.6 µM), hits mostly inhibitors; 1,400 tested, 69% active; AID 1347051; calls by dose curve; note: nearly all actives have a fitted effect of over 70% in size
Of the large screens only hits and unclear results are named; the others gave an inactive call (follow-up assays come after a bar, where shown). Most compounds without a hit are left out; they make up all but 10% or so of the library. Unless noted, calls come from the whole dose curve; as a rule, active = well fitted curve in the direction sought with a large enough effect; inconclusive = small, poorly fitted or top-dose-only effect, or another doubt; inactive = no such curve, though single readings can be large; an effect the other way counts as inactive or inconclusive.

OCC1CN(c2ccncn2)CC12CCN(Cc1cc(F)c(F)c(F)c1)CC2 (centres undefined)	HEK293 tox inconclusive, NPR1 antag inconclusive | Npr1 antag conf inconclusive | NPR2 antag inactive | FLuc counter inactive | GloSensor ctrl inactive
COc1cccc(-c2noc(CC3CCN(C(=O)c4ccc(C)cc4)CC3)n2)c1	HEK293 tox inconclusive, NPR1 antag 3.5µM, NIH3T3 tox inconclusive | Npr1 antag conf 4.8µM | NPR2 antag 5.4µM | FLuc counter inactive | GloSensor ctrl 4.3µM
COc1ccc(C(=O)N2CCC(Cc3nc(-c4ccccc4)no3)CC2)cc1OC	HEK293 tox inconclusive, NPR1 antag 2.8µM, NIH3T3 tox inconclusive | Npr1 antag conf 5.4µM | NPR2 antag 6.9µM | FLuc counter inactive | GloSensor ctrl 5.4µM
c1cc(Cn2ccc3c(N4CCOCC4)nc(-c4cn[nH]c4)cc32)ccn1	NIH3T3 tox inconclusive
CN(Cc1ccccc1)C(=O)c1ccc2c(c1)NC(C)(COc1cccnc1)CO2 (centres undefined)	HEK293 tox inconclusive, NPR1 antag 32µM | Npr1 antag conf 31µM | NPR2 antag 31µM | FLuc counter inactive | GloSensor ctrl 22µM
CCCc1nc(NCc2nc(Cc3cccs3)no2)c2cnn(C)c2n1	HEK293 tox 45µM, NPR1 antag 13µM, NIH3T3 tox inconclusive | Npr1 antag conf 22µM | NPR2 antag 22µM | FLuc counter inactive | GloSensor ctrl 22µM
Cc1noc(C)c1[S+](=O)([O-])N1CCn2c(nn(-c3ccc(Cl)cc3)c2=O)C1	HEK293 tox inconclusive, NIH3T3 tox inconclusive (no result: FLuc inh, NPR1 antag)
CN(Cc1ccc(N2CCNC2=O)cc1)CC1CCCN(CCc2ccc(F)cc2)C1 (centres undefined)	HEK293 tox inconclusive, NIH3T3 tox inconclusive
O=C(c1ccnc2ccccc12)N1CCC2(CC1)Nc1ccccc1NC2=O	HEK293 tox inconclusive, NPR1 antag inconclusive, GPT2 inh inconclusive | Npr1 antag conf 22µM | NPR2 antag inconclusive | FLuc counter inactive | GloSensor ctrl 27µM
CN(C)c1nccnc1OC1CCN(C(=O)C2CCCCC2)C1 (centres undefined)	FLuc inh inconclusive, HEK293 tox inconclusive
O=C1CCN(C(=O)[C@@H](Cc2ccccc2)NC(=O)Nc2ccccc2)CCOCCN1	none
COc1ccccc1C(=O)N1CCCN(c2cc(-c3ccc(F)cc3)[nH]n2)CC1	HEK293 tox inconclusive, NIH3T3 tox inconclusive
CN(C)C(=O)c1cc(-c2ccccc2F)cc2c1OCCN2Cc1cccnc1	HEK293 tox inconclusive, GPT2 inh inconclusive | Npr1 antag conf inconclusive | NPR2 antag inactive | FLuc counter inactive | GloSensor ctrl inactive
CCc1ccc(C(=O)N2CCC(CC(=O)NCc3ccccc3)C2)cc1 (centres undefined)	none
Cc1nccn1-c1ccccc1CNC(=O)[C@H]1CC[C@@H](N)C1	none
COc1ccccc1C(=O)N1CCC(C(NC(=O)c2ccc(C)cc2)C(=O)N2CCCCC2)CC1 (centres undefined)	none
Cc1cc(C(=O)N2CCC(F)(c3nc(-c4ccncc4)no3)CC2)n(C)n1	HEK293 tox inconclusive, NPR1 antag 11µM | Npr1 antag conf 27µM | NPR2 antag 31µM | FLuc counter inactive | GloSensor ctrl 27µM
CN(C)[S+](=O)([O-])c1ccc2c(c1)OCCN(Cc1ccc(C(F)(F)F)cc1)C2	HEK293 tox inconclusive, NPR1 antag 17.8µM, NIH3T3 tox 44.7µM | Npr1 antag conf 12.5µM | NPR2 antag 17.7µM | FLuc counter inactive | GloSensor ctrl 8.86µM
